Assay outcomes from PubChem.
The list is not random: actives were taken first. Their share in the collection is about 4%.
GDH-TPI counter-1 = GDH-TPI coupled enzyme inhibition counter-screen; inhibition, % at 4.8 µM; 360,000 tested, 1.2% active; GDH-TPI coupled enzyme counterscreen, NADH absorbance; in the data active means inhibition above about 30%
Rv3671c inh = inhibitors of M. tuberculosis serine protease Rv3671c. P9WHR9. inhibition, % at 5.96 µM. 320,000 tested, 0.048% active. AID 2606; in the data active means inhibition above about 38%;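 further: extracellular domain of Rv3671c used as enzyme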
Target sequence (P9WHR9 whole entry, looked up, the tested form may be a part): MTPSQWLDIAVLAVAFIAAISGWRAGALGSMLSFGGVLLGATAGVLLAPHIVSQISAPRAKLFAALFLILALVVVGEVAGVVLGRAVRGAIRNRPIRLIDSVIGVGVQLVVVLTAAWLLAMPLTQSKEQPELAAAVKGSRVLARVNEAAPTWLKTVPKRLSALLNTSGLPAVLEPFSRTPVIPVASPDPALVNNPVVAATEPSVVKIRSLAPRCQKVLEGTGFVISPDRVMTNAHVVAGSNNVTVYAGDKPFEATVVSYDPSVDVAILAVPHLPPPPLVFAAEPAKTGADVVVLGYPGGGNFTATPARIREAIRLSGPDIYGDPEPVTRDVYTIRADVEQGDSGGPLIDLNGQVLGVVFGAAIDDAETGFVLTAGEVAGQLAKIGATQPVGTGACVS
Mtb bLac sens = beta-lactam sensitization of Mtb H37Rv; M. tuberculosis H37Rv growth with meropenem, percent inhibition; inhibition, % at 25 µM; 330,000 tested, 0.27% active;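 further: growth measured after seven days incubation then overnight dye step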
FBA Mtb inh = Mtb fructose-bisphosphate aldolase inhibition; purified M. tuberculosis FBA, fluorescence read-out; P9WQA3; inhibition, % at 1 µM; 360,000 tested, 2.3% active; in the data active means inhibition above about 27%
UGM FP inh = blocks M. tuberculosis UGM enzyme; P9WIQ1; purified UGM, fluorescence polarization probe displacement; inhibition, % at 10 µM; 320,000 tested, 0.06% active; AID 504406; in the data active means inhibition above about 10%, passing the limit was not always enough
RecA intein inh = Mtb RecA intein splicing inhibition; inhibition, % (test concentration not listed); P9WHJ3; cell-free RecA intein splicing, fluorescence; AID 2221; 290,000 tested, 0.75% active; in the data active means inhibition above about 30%
Mtb FBA inh conf = confirmation of M. tuberculosis fructose-bisphosphate aldolase inhibitors. shares compounds with FBA Mtb inh. inhibition, % at 1 µM. purified M. tuberculosis FBA, fluorescence read-out. 5,600 tested, 78% active; in the data active means inhibition above about 27%
GDH-TPI counter-2 = inhibits GDH-TPI coupling enzymes, flagging Mtb FBA hits. shares compounds with FBA Mtb inh. GDH-TPI coupled enzyme counterscreen, fluorescence. inhibition, % at 1 µM. 5,600 tested, 81% active. AID 652141; in the data active means inhibition above about 10%
GDH-TPI DR = inhibits GDH-TPI coupling enzymes in dose response; shares compounds with FBA Mtb inh; GDH-TPI coupled enzyme assay, fluorescence, artifact counterscreen; IC50, µM; 170 tested, 79% active
Numbers stand for hits; – = inactive; ? = inconclusive; · = no result given; + = active, no number. Unless noted, how the calls were made is not given here.

SMILES	GDH-TPI counter-1	Rv3671c inh	Mtb bLac sens	FBA Mtb inh	UGM FP inh	RecA intein inh	Mtb FBA inh conf	GDH-TPI counter-2	others
N#Cc1cc(-c2cccc(Cl)c2)c[nH]c1=O	–	–	–	46	–	–	–	–	GDH-TPI DR=4.1
COc1ccc(NC(=O)N(C)C[C@H]2Oc3ccc(NC(=O)Nc4ccc5c(c4)OCO5)cc3C(=O)N([C@H](C)CO)C[C@@H]2C)cc1	–	·	·	–	·	·	·	·
CCOC(=O)Cc1cc(-c2ccc(OC)cc2)nc2ccc3ccccc3c12	–	–	–	35.3	–	–	110.4	89.4
O=C(CCC(=O)N/N=C/c1c[nH]c2ccccc12)NCc1ccccc1	–	–	–	–	–	–	·	·
Cc1cccc(-n2nc(C)c3c(C(=O)O)cc(-c4cccs4)nc32)c1	–	–	–	62	–	–	149	135
CCOC(=O)NN1C(=O)c2ccccc2NC1c1ccccc1F (stereo not given)	–	–	–	37	–	–	51	32
O=c1c(-c2ccc(Cl)cc2)coc2c(CN3CCCCC3)c(O)ccc12	–	–	–	27	–	–	–	–
COC(=O)c1sccc1NC(=O)Cc1ccc(OC)cc1	–	–	–	–	–	–	·	·
CCCCNC(=O)CSc1nc(Cc2ccccc2)nc2ccccc12	–	–	–	–	–	–	·	·
CCC1(C)Cc2ccccc2-c2nc(NN)[nH]c(=O)c21 (stereo not given)	–	–	–	–	–	–	·	·
Cc1cc(=O)oc2cc(OC(=O)c3ccccc3)ccc12	–	–	–	75	–	–	+	+
O=C(O)C1CSC(c2ccc3c(c2)OCO3)N1 (stereo not given)	–	–	–	41.5	–	–	–	–
Cc1ccc(CCNC(=O)c2coc3nc4ccccc4nc23)cc1	–	–	–	58	–	–	99	72
COC(=O)c1cccc(NC(=O)C(C)(C)C)c1	–	–	–	36	–	–	+	+
O=C(NCc1ccccn1)c1cccc(S(=O)(=O)NCc2ccccc2)c1	–	–	–	–	–	–	·	·
Nn1c(SCC(=O)Nc2cccnc2Cl)nnc1-c1ccccc1	–	–	–	–	–	·	·	·
Cc1ccc2nc(NCC(=O)O)nc(-c3ccccc3)c2c1	–	–	–	30	–	–	54	46
CCCCOc1ccc(C(=O)N2CCN(c3ccc(N4CCOCC4)nn3)CC2)cc1	–	–	–	30	–	–	–	–
Cc1cc(NC(=O)CSc2nc(-c3ccco3)cc(C(F)(F)F)n2)no1	–	–	–	–	–	·	·	·
COc1ccc(-c2cc(C(=O)N3CCN(S(=O)(=O)c4ccc(C)cc4)CC3)[nH]n2)cc1	–	–	?	–	–	–	·	·
COc1cccc(NC(=O)C(C)(C)C)c1	–	–	–	–	–	·	·	·
COc1ccc(C(=O)N(CN2CCCC2=O)c2cc(C)on2)cc1OC	–	–	–	–	–	–	·	·
N#Cc1nc(-c2cccs2)oc1N1CCN(Cc2ccccc2)CC1	–	–	–	51	–	–	–	–	GDH-TPI DR=1.8
CC(C)(C)OC(=O)C[C@@H]1C/C=C\C[C@@H](CC(=O)N[C@H](CO)Cc2ccccc2)C(=O)N2CCC[C@H]2COC1=O	–	–	–	–	–	·	·	·
COc1ccc(-n2c(N)c(C(=O)NCc3ccco3)c3nc4ccccc4nc32)cc1	31.7	–	–	97.8	–	–	44.5	40.8
SMILES	GDH-TPI counter-1	Rv3671c inh	Mtb bLac sens	FBA Mtb inh	UGM FP inh	RecA intein inh	Mtb FBA inh conf	GDH-TPI counter-2	others
COc1ccc2oc(-c3ccccc3)c(C(=O)N(C)C)c2c1	–	–	–	33.8	–	–	119.6	112.8
COc1cccc(CCNC(=O)C2CCC(=O)N(Cc3cccc(OC)c3)C2)c1 (stereo not given)	–	–	–	–	–	–	·	·
COc1ccc(NC(=O)c2ccc3c(=O)n4c(nc3c2)CCCCC4)cc1	–	–	–	–	–	–	·	·
CC(=O)N1CCc2cc(S(=O)(=O)NCCC(=O)N3CCN(c4ccccn4)CC3)ccc21	–	–	–	54	–	–	67	49
COc1ccc(OC)c(/C=N/NC(=O)CC2C(=O)NN=C2C)c1 (stereo not given)	–	–	–	68	–	–	42	38
COCCN1C[C@@H](CO)O[C@@H](n2cnc3c(N4CCN(CCO)CC4)ncnc32)C1	–	·	·	–	·	·	·	·
COc1ccc2c(c1)c1ncn(CCN3CCCC3)c(=O)c1n2C	–	–	–	89	–	–	90	74
Cc1ccc(C)c(S(=O)(=O)NCC(c2ccco2)N2CCc3ccccc3C2)c1 (stereo not given)	–	–	–	74	–	–	81	74
CC(C)C[C@H](NC(=O)N1CCn2c1nc1ccccc12)C(=O)NCC1CCCO1 (stereo not given in full)	–	–	–	–	–	–	·	·
Cc1cc(C)nc(SCc2nc3nc(C)cc(C)n3c2Br)n1	–	–	–	30	–	–	36	22
COc1ccc2oc(=N)c(-c3nnc4n3CCCCC4)cc2c1	–	–	–	32	–	–	–	–	GDH-TPI DR=–
Fc1cccc(CCNCc2ccccn2)c1	–	–	–	30	–	–	87	82
COc1ccc2oc(=N)c(C(=O)NCc3ccccc3)cc2c1	–	·	–	–	–	–	·	·
COc1cc(/C=N/NC(=O)C2CC(=O)N(c3ccc(C)cc3)C2)cc(OC)c1OC (stereo not given)	–	–	–	–	–	·	·	·
COc1ccc(CNC(=O)COc2ccc(S(=O)(=O)N3CCOCC3)cc2C)cc1	–	–	–	–	–	–	·	·
CC(=O)c1cccc(N(CC(=O)NC2CCCCC2)C(=O)Cn2nnc(-c3ccccc3)n2)c1	–	–	–	–	–	–	·	·
CC(C)(C)C(=O)Nc1sc2c(c1-c1nc3ccccc3[nH]1)CCCC2	–	–	–	83	–	–	83	61
CC(=O)Nc1ccc(NC2=C/C(=N/S(=O)(=O)c3cccs3)c3ccccc3C2=O)cc1	–	–	–	–	–	·	·	·
Cc1cc(F)ccc1NCC(=O)Nc1ccccc1Br	–	–	–	50	–	–	47	39
COc1ccc(CNC(=O)COc2cc3c(c4oc(=O)cc(C)c24)CCC(C)(C)O3)cc1	–	–	–	43	–	–	+	171
N=c1c(C(=O)NCc2ccc3c(c2)OCO3)cc2c(=O)n3ccccc3nc2n1CC1CCCO1 (stereo not given)	–	–	–	–	–	–	·	·
O=C(NCCc1ccc(Cl)cc1)c1ccc2c(c1)OCCO2	–	–	–	–	–	·	·	·
c1ccc(SCc2cn3cccnc3n2)nc1	–	–	–	74	–	–	65	39
